# “And” between values parts separate entries of the source, which are not always exact repeats. Identical values can stand only once. Screen size: about 5,700 compounds; about 85 (1%) were called active. The sample holds actives, similar compounds and a random draw of the others, so the mix is not that of the screen. No stated cut-off is given here; in the data, active means p53-positive nuclei above about 36% (passing the limit was not always enough); inactive means the rest.
# How the values were obtained:
# [1] = p53 stabilisation in HPV-positive human cells, imaging, p53-positive nuclei imaging, 24 h, 48 h (AID 1508601); conditions: 24/48 h
# [2] = target: Cellular tumor antigen p53 (Homo sapiens) (UniProt P04637); assay: as above; conditions: 24/48 h, stronger effect = higher value
# Chain of Cellular tumor antigen p53 (Homo sapiens) (P04637 whole entry, looked up): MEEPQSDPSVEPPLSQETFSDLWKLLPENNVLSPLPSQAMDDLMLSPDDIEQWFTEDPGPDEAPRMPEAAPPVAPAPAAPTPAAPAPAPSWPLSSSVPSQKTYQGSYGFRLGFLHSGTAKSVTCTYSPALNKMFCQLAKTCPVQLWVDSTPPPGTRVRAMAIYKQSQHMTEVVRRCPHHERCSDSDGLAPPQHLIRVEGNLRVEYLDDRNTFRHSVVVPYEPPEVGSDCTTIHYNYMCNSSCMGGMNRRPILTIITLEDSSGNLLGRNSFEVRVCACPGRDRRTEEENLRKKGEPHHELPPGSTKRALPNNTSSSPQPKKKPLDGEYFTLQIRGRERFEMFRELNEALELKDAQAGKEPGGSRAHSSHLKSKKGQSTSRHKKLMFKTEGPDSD
# [3] = measured here: cell number at 24 h, Library stock concentration: 3.33 mM
# [4] = measured here: cell number at 48 h, Library stock concentration: 3.33 mM
# [5] = Library stock concentration: 3.33 mM
# [6] = measured here: p53 positive nuclei at 24 h, Library stock concentration: 3.33 mM
# [7] = measured here: cell number at 24 h, concentration not given here
# [8] = measured here: cell number at 48 h, concentration not given here
# [9] = measured here: p53 positive nuclei at 24 h, concentration not given here
# [10] = measured here: cell number at 24 h, Library stock concentration: 80 uM
# [11] = measured here: cell number at 24 h, Library stock concentration: 400 uM
# [12] = measured here: cell number at 24 h, Library stock concentration: 2 mM
# [13] = measured here: cell number at 24 h, Library stock concentration: 10 mM
# [14] = measured here: cell number at 48 h, Library stock concentration: 80 uM
# [15] = measured here: cell number at 48 h, Library stock concentration: 400 uM
# [16] = measured here: cell number at 48 h, Library stock concentration: 2 mM
# [17] = measured here: cell number at 48 h, Library stock concentration: 10 mM
# [18] = Library stock concentration: 80 uM
# [19] = Library stock concentration: 400 uM
# [20] = Library stock concentration: 2 mM
# [21] = Library stock concentration: 10 mM
# [22] = measured here: p53 positive nuclei at 24 h, Library stock concentration: 80 uM
# [23] = measured here: p53 positive nuclei at 24 h, Library stock concentration: 400 uM
# [24] = measured here: p53 positive nuclei at 24 h, Library stock concentration: 2 mM
# [25] = measured here: p53 positive nuclei at 24 h, Library stock concentration: 10 mM
smiles,measurement,setting,value
CNC(=O)c1nn(C)c2c1C(C)(C)Cc1cnc(Nc3ccc(N4CCN(C)CC4)cc3)nc1-2,"nuclei count, normalised",[1]; [3],62.7%
same,"nuclei count, normalised",[1]; [4],44%
same,"p53-positive nuclei, normalised",[2]; [5],0.155% (inactive)
same,"p53-positive nuclei, normalised",[2]; [6],0.144%
C=CC(=O)Nc1cccc(Oc2nc(Nc3ccc(N4CCN(C)CC4)cc3)ncc2Cl)c1,"nuclei count, normalised",[1]; [3],64.1%
same,"nuclei count, normalised",[1]; [4],64.3%
same,"p53-positive nuclei, normalised",[2]; [5],-0.197% (inactive)
same,"p53-positive nuclei, normalised",[2]; [6],-0.375%
O=C1CN(c2ncnc3sccc23)CCN1Cc1ccc(F)cc1,"nuclei count, normalised",[1]; [7],108%
same,"nuclei count, normalised",[1]; [8],111%
same,"p53-positive nuclei, normalised",[2]; concentration not given here,-0.087% (inactive)
same,"p53-positive nuclei, normalised",[2]; [9],-0.23%
CC=CCC(C)C(O)C1C(=O)NC(CC)C(=O)N(C)CC(=O)N(C)C(CC(C)C)C(=O)NC(C(C)C)C(=O)N(C)C(CC(C)C)C(=O)NC(C)C(=O)NC(C)C(=O)N(C)C(CC(C)C)C(=O)N(C)C(CC(C)C)C(=O)N(C)C(C(C)C)C(=O)N1C (centres undefined),"nuclei count, normalised",[1]; [3],114% and 120%
same,"nuclei count, normalised",[1]; [4],120% and 121%
same,"p53-positive nuclei, normalised",[2]; [5],-0.306% (inactive) and -0.666% (inactive)
same,"p53-positive nuclei, normalised",[2]; [6],-0.452% and -0.338%
Cc1nn(C)c(C)c1-c1ccnc(NCC(C)Oc2cccnc2)n1 (centres undefined),"nuclei count, normalised",[1]; [7],103%
same,"nuclei count, normalised",[1]; [8],101%
same,"p53-positive nuclei, normalised",[2]; concentration not given here,-0.151% (inactive)
same,"p53-positive nuclei, normalised",[2]; [9],-0.079%
Cc1ncc(-c2ccnc(Nc3ccc(S(C)(=O)=O)cc3)n2)n1C(C)C,"nuclei count, normalised",[1]; [10],104% and 73.6%
same,"nuclei count, normalised",[1]; [11],100% and 83.3%
same,"nuclei count, normalised",[1]; [12],54.9% and 60.1%
same,"nuclei count, normalised",[1]; [3],46.1%
same,"nuclei count, normalised",[1]; [13],36.9% and 37.6%
same,"nuclei count, normalised",[1]; [14],105% and 49.6%
same,"nuclei count, normalised",[1]; [15],89.2% and 61.2%
same,"nuclei count, normalised",[1]; [16],24.1% and 33.6%
same,"nuclei count, normalised",[1]; [4],23%
same,"nuclei count, normalised",[1]; [17],21.8% and 24.6%
same,"p53-positive nuclei, normalised",[2]; [18],0.106% (inactive) and 10.7% (inactive)
same,"p53-positive nuclei, normalised",[2]; [19],0.447% (inactive) and 4.11% (inactive)
same,"p53-positive nuclei, normalised",[2]; [20],57.6% (inactive) and 42.9% (inactive)
same,"p53-positive nuclei, normalised",[2]; [5],60.3% (active)
same,"p53-positive nuclei, normalised",[2]; [21],50.8% (inactive) and 49.9% (inactive)
same,"p53-positive nuclei, normalised",[2]; [22],0.00746% and 0.944%
same,"p53-positive nuclei, normalised",[2]; [23],0.0769% and 0.14%
same,"p53-positive nuclei, normalised",[2]; [24],34.6% and 11.8%
same,"p53-positive nuclei, normalised",[2]; [6],32.5%
same,"p53-positive nuclei, normalised",[2]; [25],15.1% and 13.6%
COc1cc(-c2cccc(C)c2C)nc(N)n1,"nuclei count, normalised",[1]; [7],87.1%
same,"nuclei count, normalised",[1]; [8],74.8%
same,"p53-positive nuclei, normalised",[2]; concentration not given here,0.587% (inactive)
same,"p53-positive nuclei, normalised",[2]; [9],0.226%
CN(CC1COc2ccccc2O1)C(=O)Nc1nncs1 (centres undefined),"nuclei count, normalised",[1]; [7],103%
same,"nuclei count, normalised",[1]; [8],104%
same,"p53-positive nuclei, normalised",[2]; concentration not given here,-0.215% (inactive)
same,"p53-positive nuclei, normalised",[2]; [9],-0.0697%
O=C1NCCSc2c1sc1ccc(O)cc21,"nuclei count, normalised","[1]; measured here: cell number at 24 h, Library stock concentration: 46 uM",111%
same,"nuclei count, normalised","[1]; measured here: cell number at 24 h, Library stock concentration: 278 uM",108%
same,"nuclei count, normalised","[1]; measured here: cell number at 24 h, Library stock concentration: 1.67 mM",101%
same,"nuclei count, normalised",[1]; [13],56.1%
same,"nuclei count, normalised","[1]; measured here: cell number at 48 h, Library stock concentration: 46 uM",110%
same,"nuclei count, normalised","[1]; measured here: cell number at 48 h, Library stock concentration: 278 uM",113%
same,"nuclei count, normalised","[1]; measured here: cell number at 48 h, Library stock concentration: 1.67 mM",113%
same,"nuclei count, normalised",[1]; [17],36.9%
same,"p53-positive nuclei, normalised",[2]; Library stock concentration: 46 uM,-0.0208% (inactive)
same,"p53-positive nuclei, normalised",[2]; Library stock concentration: 278 uM,-0.288% (inactive)
same,"p53-positive nuclei, normalised",[2]; Library stock concentration: 1.67 mM,0.37% (inactive)
same,"p53-positive nuclei, normalised",[2]; [21],60.9% (active)
same,"p53-positive nuclei, normalised","[2]; measured here: p53 positive nuclei at 24 h, Library stock concentration: 46 uM",0.0309%
same,"p53-positive nuclei, normalised","[2]; measured here: p53 positive nuclei at 24 h, Library stock concentration: 278 uM",-0.0893%
same,"p53-positive nuclei, normalised","[2]; measured here: p53 positive nuclei at 24 h, Library stock concentration: 1.67 mM",0.2%
same,"p53-positive nuclei, normalised",[2]; [25],4.05%
O=C1NCCCc2c1oc1ccc(O)cc21,"nuclei count, normalised",[1]; [10],99.3%
same,"nuclei count, normalised",[1]; [11],92.2%
same,"nuclei count, normalised",[1]; [12],96.6%
same,"nuclei count, normalised",[1]; [13],89.4%
same,"nuclei count, normalised",[1]; [14],104%
same,"nuclei count, normalised",[1]; [15],99.1%
same,"nuclei count, normalised",[1]; [16],99.6%
same,"nuclei count, normalised",[1]; [17],98.7%
same,"p53-positive nuclei, normalised",[2]; [18],-0.0796% (inactive)
same,"p53-positive nuclei, normalised",[2]; [19],-0.0299% (inactive)
same,"p53-positive nuclei, normalised",[2]; [20],0.259% (inactive)
same,"p53-positive nuclei, normalised",[2]; [21],0.273% (inactive)
same,"p53-positive nuclei, normalised",[2]; [22],-0.0621%
same,"p53-positive nuclei, normalised",[2]; [23],-0.105%
same,"p53-positive nuclei, normalised",[2]; [24],0.32%
same,"p53-positive nuclei, normalised",[2]; [25],0.126%
CCCCCCCCCCCCCCCCOC[C@H](CO)OC(C)=O,"nuclei count, normalised",[1]; [7],97.1%
same,"nuclei count, normalised",[1]; [8],102%
same,"p53-positive nuclei, normalised",[2]; concentration not given here,-0.0599% (inactive)
same,"p53-positive nuclei, normalised",[2]; [9],0.0467%
